High-throughput results as filed in PubChem BioAssay.
Rows were chosen to be rich in hits. Some 3.4% of all compounds tested hit in one or more screens of this group.
PLC-gamma1 inh: blocks human PLC-gamma1 enzyme activity; 370,000 tested, 0.84% active; inhibition, % at 12.2 µM; P19174; purified PLC-gamma1, fluorogenic substrate, fluorescence; in the data active = inhibition above about 9.5%
ADAM10 inh: inhibits human ADAM10; recombinant ADAM10, EDANS/DABCYL FRET peptide cleavage, 3 h; inhibition, % at 7 µM; 370,000 tested, 0.62% active; AID 720582;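 active = inhibition above a per-campaign cutoff equal to the mean of compounds falling between control-based bounds plus 3 SD, cut at about 20% in these data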;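 note: 0% = DMSO wells while the 100% control is not disclosed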
Target sequence (O14672 214-748 limits assumed): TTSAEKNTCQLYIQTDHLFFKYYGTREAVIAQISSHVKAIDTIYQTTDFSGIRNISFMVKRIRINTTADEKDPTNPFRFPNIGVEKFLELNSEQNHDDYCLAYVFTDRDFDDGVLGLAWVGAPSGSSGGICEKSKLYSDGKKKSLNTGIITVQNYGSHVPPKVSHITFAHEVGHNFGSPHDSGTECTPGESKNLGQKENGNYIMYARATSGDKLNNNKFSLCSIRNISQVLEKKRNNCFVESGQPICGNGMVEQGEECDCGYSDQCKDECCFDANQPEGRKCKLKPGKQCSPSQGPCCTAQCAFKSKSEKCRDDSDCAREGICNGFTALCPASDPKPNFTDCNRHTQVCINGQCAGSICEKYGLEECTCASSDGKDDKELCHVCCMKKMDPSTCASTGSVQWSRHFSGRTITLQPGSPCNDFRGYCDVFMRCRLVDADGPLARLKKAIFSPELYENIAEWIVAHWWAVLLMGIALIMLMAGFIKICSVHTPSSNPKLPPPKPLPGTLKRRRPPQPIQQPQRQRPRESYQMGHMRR
ADAM17 inh: inhibits human ADAM17 | AID 720648 | recombinant ADAM17, EDANS/DABCYL FRET peptide cleavage | inhibition, % at 6.95 µM | 370,000 tested, 0.83% active;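 active = inhibition above the mean of compounds lying between control limits plus 3 SD, set per campaign, cut at about 8.5% in these data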;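 note: 0% = DMSO-only wells as the low control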
PLCb3 inh: PLC-beta3 (human) inhibition, primary screen. Purified PLC-beta3, fluorogenic substrate, fluorescence. inhibition, % at 12.2 µM. 370,000 tested, 0.18% active. AID 720704;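 note: 0% = median of compound wells on plate and 100% = full blocker control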
KLK7 zymogen act: activates the human kallikrein-7 zymogen; P49862; purified proKLK7, EDANS-DABCYL substrate fluorescence; 100% is mature enzyme control, 0% vehicle; activation, % at 7 µM; 370,000 tested, 0.9% active; AID 652039;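 active = activation above the mean of all tested compounds plus 3 SD, computed per campaign excluding outliers beyond control limits, cut at about 13% in these data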
HGIII-sPLA2 inh: Blocks human group III sPLA2 activity. QFRET BODIPY PC-A2 liposome hydrolysis, fluorescence. inhibition, % at 12.2 µM. 370,000 tested, 0.56% active. AID 743126;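 active = inhibition above mean plus 3 SD of compounds lying within the high and low control bounds, cut at about 19% in these data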;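 note: 0% = median of test compound wells and 100% = no enzyme DMSO wells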
ADAM10 confirm: human ADAM10 inhibition, confirmation. shares compounds with ADAM10 inh. AID 743208. inhibition, % at 6.95 µM. ADAM10 QFRET peptide cleavage, EDANS fluorescence. 2,100 tested, 1% active;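 active = inhibition above about 20% chosen separately for each screening run, limit read from the data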;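 note: 0% = DMSO wells and 100% = marimastat wells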
ADAM17 ctr: ADAM17 inhibition, counter-screen for ADAM10 exosite hits | shares compounds with ADAM10 inh | ADAM17 QFRET peptide cleavage, EDANS fluorescence | inhibition, % at 6.95 µM | 2,100 tested, 0.5% active;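 active = mean triplicate inhibition above the solvent-only control wells' mean plus 3 SD, cut at about 12% in these data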;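 note: 0% = DMSO wells and 100% = marimastat wells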
ADAM10 counter: counter-screen for ADAM17 exosite inhibitors: inhibitors of human ADAM10 | shares compounds with ADAM17 inh | 2,900 tested, 47% active | recombinant ADAM10, EDANS/DABCYL FRET peptide cleavage, 3 h | inhibition, % at 6.95 µM | AID 743256;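 active = mean inhibition over the triplicate runs exceeds the activity threshold set in the earlier primary screen, cut at about 20% in these data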;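 note: 0% = DMSO wells and 100% = marimastat wells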
ADAM17 confirm: human ADAM17 inhibition, confirmation; AID 743257; recombinant ADAM17, EDANS/DABCYL QFRET peptide cleavage; shares compounds with ADAM17 inh; inhibition, % at 6.95 µM; 2,900 tested, 65% active;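 active = mean inhibition across replicates above the hit cutoff set in the primary screen, cut at about 8.5% in these data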;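 note: 0% = DMSO wells and 100% = marimastat wells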
PLCgamma1 ctr: PLC-gamma1 inhibition, counter-screen for PLC-beta3 hits; shares compounds with PLC-gamma1 inh; purified PLC-gamma1, fluorogenic substrate, fluorescence; inhibition, % at 12.3 µM; 3,300 tested, 3.1% active; in the data active = inhibition above about 9.5%
PLCb3 confirm: confirmation of human PLC-beta3 inhibitors. shares compounds with PLC-gamma1 inh. purified PLC-beta3, fluorogenic substrate fluorescence. inhibition, % at 12.3 µM. 3,300 tested, 1% active
Starred values were filed as active, the others as inactive; / = no result shown. Cut-off read from the data, not from the text of the source, unless noted: active = inhibition above about 11%; inactive = the rest.

SMILES	PLC-gamma1 inh	ADAM10 inh	ADAM17 inh	PLCb3 inh	KLK7 zymogen act	HGIII-sPLA2 inh	ADAM10 confirm	ADAM17 ctr	ADAM10 counter	ADAM17 confirm	PLCgamma1 ctr	PLCb3 confirm
COc1cccc(NC(=O)C(Sc2nnc(Nc3ccccc3C)s2)c2ccccc2)c1 (stereo unspecified)	10.0*	32.7*	14.0*	3.7	0.5	-17.3	8.7	2.5	29.2*	15.4*	7.5	0.9
O=C(CSc1nnc(-c2ccccc2)n1Cc1ccco1)Nc1ccc(OCc2ccccc2)cc1	11.4*	37.0*	10.0*	6.8	0.7	-7.1	5.1	0.3	21.4*	14.3*	0.7	0.1
COC(=O)[C@]12C[C@H](CC(=O)NCC3CCCCC3)C(=O)N(CCC3=CCCCC3)C1=C[C@H](C(C)(C)C)O[C@@H]2C	-2.5	-8.0	-4.2	1.7	0.2	1.8	/	/	/	/	/	/
Cc1cccc2cc(CN(Cc3ccco3)C(=O)Nc3cccc(C#N)c3)c(Cl)nc12	10.7*	28.8*	9.9*	7.0	-0.2	-23.3	11.5	3.2	42.0*	23.1*	-4.7	-0.6
CC(NC(N)=O)C(=O)Nc1ccc(Cl)c(S(=O)(=O)Nc2ccc(Cl)cc2)c1 (stereo unspecified)	-2.3	4.6	-1.8	-8.2	0.5	-3.6	/	/	/	/	/	/
COC(=O)C(Cc1ccccc1)NC(=O)c1ccc(NS(=O)(=O)c2ccc3[nH]c(=O)[nH]c3c2)cc1 (stereo unspecified)	1.0	-0.9	0.2	-3.4	-0.4	-9.4	/	/	/	/	/	/
C=CCC[C@H](Cc1ccc(F)cc1)C(=O)OC[C@@H](NC(=O)[C@H](CC=C)CC(=O)NCCO)c1ccccc1	2.3	10.1	-1.3	1.9	-0.1	-12.4	/	/	/	/	/	/
O=C1CCCN1CCC(=O)N1CCCC(CO)(Cc2ccccc2)C1 (stereo unspecified)	1.6	-2.0	-4.1	-5.2	-0.2	6.5	/	/	/	/	/	/
CCCc1ccccc1OCCNS(=O)(=O)c1cc2c(cc1C)OCC(=O)N2	3.2	7.3	6.5	-5.6	0.9	-25.5	/	/	/	/	/	/
O=C1CCCN1c1ccc(S(=O)(=O)Oc2cccc(Cl)c2)cc1[N+](=O)[O-]	9.6*	19.9*	9.7*	3.2	-0.4	-13.3	2.8	0.8	4.5	5.1	-3.1	3.8
Cc1cc(Cl)ccc1OC(C)C(=O)N1CCCN(C(=O)C(C)Oc2ccc(Cl)cc2C)CC1 (stereo unspecified)	10.4*	25.5*	15.1*	4.5	0.7	-31.4	4.5	1.4	28.6*	17.5*	-5.4	-4.4
O=C(NCC(c1ccccc1)c1ccccc1)[C@H](Cc1c[nH]c2ccccc12)NC1(C(=O)NC2CCCCC2)CCC1	10.0*	24.4*	13.8*	7.4	/	-70.1	7.0	2.5	34.2*	23.8*	-2.9	-1.5
Cc1ccc(C(=O)NNC(=O)c2ccccc2OCc2c(C)noc2C)cc1	-1.1	3.4	-0.5	1.8	-0.8	-5.4	/	/	/	/	/	/
O=C1CC(=C(c2ccccc2)c2ccccc2)C(=O)N1CCCCN1CCN(c2cccc(Cl)c2)CC1	20.0*	31.8*	11.9*	11.0*	-0.4	-31.9	4.8	1.2	3.9	7.7	-0.8	2.1
CCN(c1ccccc1)S(=O)(=O)c1ccc(OCc2c(C)noc2C)cc1	1.9	9.7	2.4	2.3	0.6	-17.9	/	/	/	/	/	/
CCn1cc(S(=O)(=O)Nc2ccc(Cl)cc2F)cn1	-2.2	-1.8	-1.5	-5.9	0.1	-3.2	/	/	/	/	/	/
COC(=O)c1cnc(Nc2nc(C(N)Cc3ccc(OC)cc3)cs2)nc1C(F)(F)F (stereo unspecified)	-0.1	-7.1	-1.9	-2.4	-0.2	13.5	/	/	/	/	/	/
Cc1ccc(NC(=O)N(Cc2ccco2)Cc2cc3cc(C)cc(C)c3nc2Cl)cc1	-1.5	2.2	-5.1	2.1	-0.1	4.1	/	/	/	/	/	/
CCOc1ccccc1NC(=O)Nc1ccon1	-3.2	-5.3	-6.3	-8.7	-0.5	12.3	/	/	/	/	/	/
COc1ccc(CN(CC(O)COCc2ccccc2)S(=O)(=O)c2ccccc2Br)cc1OC (stereo unspecified)	1.2	6.8	5.6	1.5	0.6	-23.6	/	/	/	/	/	/
COc1cccc(-c2csc(NC(=O)Nc3ccccc3)n2)c1	11.9*	25.1*	5.1	-6.7	0.2	-32.5	7.4	1.5	/	/	2.7	0.4
NC(=O)c1c(N)[nH]c(C(=O)c2ccccc2)c1-c1cccc2ccccc12	-26.7	-6.3	-1.8	-34.0	/	-1.1	/	/	/	/	/	/
OCCN(Cc1ccccc1)CC(O)COc1ccc(-c2ccccc2)cc1 (stereo unspecified)	13.1*	29.9*	13.4*	5.6	0.5	-25.8	3.6	1.3	30.8*	15.6*	-2.4	-3.2
COc1cccc(CNS(=O)(=O)c2cc3c4c(c2)CCN4C(=O)CC3)c1	0.2	-6.5	-4.2	-9.2	0.4	5.8	/	/	/	/	/	/
CCN(CC)S(=O)(=O)c1ccc(N2CCOCC2)c(NS(=O)(=O)c2cc(C(C)(C)C)ccc2C)c1	11.6*	36.4*	17.4*	6.4	0.0	-29.9	2.8	1.4	31.0*	14.9*	-2.4	-26.1
C[C@@]12C(=O)N(c3cccc(F)c3)C(=O)N1[C@@H]1c3ccccc3OC[C@@H]1[C@H]2c1ccccc1	10.0*	23.4*	11.5*	5.8	-0.5	10.1	5.0	1.7	5.2	6.9	3.9	3.6
Cc1ccc(NC(=S)NC(=O)C2CCCCC2)c(Br)c1	15.7*	33.3*	14.8*	15.4*	1.1	18.6	3.2	1.3	10.8	9.3*	0.9	1.3
CC(C)(C)NC(=O)NC(=O)COc1ccc(Br)cc1Br	10.9*	20.2*	6.2	7.0	0.0	3.1	2.0	-0.4	/	/	-1.6	0.8
COc1ccc(OC)c(NC(=O)COC(=O)Cc2ccc(-c3ccccc3)cc2)c1	14.3*	27.7*	14.9*	1.1	0.3	-46.6	6.7	1.8	14.4	12.6*	-8.0	-5.7
